Test results taken from the supplement of paper PMC11732987, “Enantioselective OTUD7B fragment discovery through chemoproteomics screening and high-throughput optimisation” (Communications Chemistry, 2025).
Unmarked numbers belong to inactive results.

What was measured:
Test in all cases: log2 ratio of Biotin-Ahx-Ub-VS probe labelling (fragment/DMSO); higher = less target engagement (more negative = stronger competition), active = hit call of the paper (q ≤ 0.05, log2 ratio ≤ -1)
Settings in all cases: compound concentration: 200 uM; treatment time: 3 h
[1] = molecular target: T1, ALG13 (UniProt Q9NP73)
T1 sequence (whole entry): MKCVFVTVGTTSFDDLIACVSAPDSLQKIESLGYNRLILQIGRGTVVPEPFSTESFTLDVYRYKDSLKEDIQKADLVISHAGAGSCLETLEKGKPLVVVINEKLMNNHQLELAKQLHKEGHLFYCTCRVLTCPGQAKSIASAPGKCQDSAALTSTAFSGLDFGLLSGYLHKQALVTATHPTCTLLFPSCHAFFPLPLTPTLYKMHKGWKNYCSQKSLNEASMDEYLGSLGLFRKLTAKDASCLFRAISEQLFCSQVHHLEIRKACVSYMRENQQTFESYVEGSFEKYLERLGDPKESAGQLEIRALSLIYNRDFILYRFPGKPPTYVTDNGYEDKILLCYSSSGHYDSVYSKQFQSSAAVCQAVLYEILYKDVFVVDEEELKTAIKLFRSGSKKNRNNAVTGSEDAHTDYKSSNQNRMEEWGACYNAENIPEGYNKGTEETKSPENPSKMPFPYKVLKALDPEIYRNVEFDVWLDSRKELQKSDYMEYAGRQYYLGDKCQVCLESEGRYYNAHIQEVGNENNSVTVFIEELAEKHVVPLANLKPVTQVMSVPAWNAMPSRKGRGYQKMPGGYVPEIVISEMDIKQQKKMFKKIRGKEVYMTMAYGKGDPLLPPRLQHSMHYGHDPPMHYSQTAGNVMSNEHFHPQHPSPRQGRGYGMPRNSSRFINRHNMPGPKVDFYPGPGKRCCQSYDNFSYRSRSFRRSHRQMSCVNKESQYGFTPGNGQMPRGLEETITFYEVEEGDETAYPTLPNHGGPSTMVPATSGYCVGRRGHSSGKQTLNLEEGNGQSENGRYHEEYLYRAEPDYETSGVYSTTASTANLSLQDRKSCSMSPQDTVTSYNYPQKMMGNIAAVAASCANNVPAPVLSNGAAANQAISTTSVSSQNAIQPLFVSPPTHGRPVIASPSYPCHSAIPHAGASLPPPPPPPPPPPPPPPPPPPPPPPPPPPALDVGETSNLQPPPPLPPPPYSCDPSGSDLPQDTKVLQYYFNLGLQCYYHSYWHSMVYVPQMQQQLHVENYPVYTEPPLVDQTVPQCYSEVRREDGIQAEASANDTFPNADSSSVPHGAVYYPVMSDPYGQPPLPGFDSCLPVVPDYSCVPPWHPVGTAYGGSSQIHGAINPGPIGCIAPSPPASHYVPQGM
Summary of the method: (§1)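 HEK293T lysate, 495 µg per sample in Tris/CHAPS/IGEPAL buffer with protease inhibitors, was treated in triplicate with fragment at 200 µM or vehicle for 3 h and then with Biotin-Ahx-Ub-VS at 0.5 µM final for 1 h. Labelled DUBs were NeutrAvidin-enriched, digested with LysC and trypsin, and run by diaPASEF LC-MS/MS. Spectronaut label-free quantities were global-median-normalised, and values are average log2 fragment/vehicle ratios by unpaired t-test on proteins with ≥2 unique peptides.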

[2] = molecular target: ATXN3 (UniProt P54252)
Sequence of ATXN3 (P54252 whole entry): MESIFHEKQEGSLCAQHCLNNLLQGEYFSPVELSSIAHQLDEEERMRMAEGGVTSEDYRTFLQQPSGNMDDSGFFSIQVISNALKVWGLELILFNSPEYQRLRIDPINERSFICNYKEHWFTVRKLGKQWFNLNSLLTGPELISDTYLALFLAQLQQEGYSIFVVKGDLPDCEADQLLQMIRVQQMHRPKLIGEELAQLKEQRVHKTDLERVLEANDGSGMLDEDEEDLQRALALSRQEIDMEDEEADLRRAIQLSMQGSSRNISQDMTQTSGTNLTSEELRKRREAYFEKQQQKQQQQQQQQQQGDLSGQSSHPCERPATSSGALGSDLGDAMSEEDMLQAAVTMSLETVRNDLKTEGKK
Summary of the method: as §1

[3] = molecular target: T2, BAP1 (UniProt Q92560)
T2 sequence (whole entry): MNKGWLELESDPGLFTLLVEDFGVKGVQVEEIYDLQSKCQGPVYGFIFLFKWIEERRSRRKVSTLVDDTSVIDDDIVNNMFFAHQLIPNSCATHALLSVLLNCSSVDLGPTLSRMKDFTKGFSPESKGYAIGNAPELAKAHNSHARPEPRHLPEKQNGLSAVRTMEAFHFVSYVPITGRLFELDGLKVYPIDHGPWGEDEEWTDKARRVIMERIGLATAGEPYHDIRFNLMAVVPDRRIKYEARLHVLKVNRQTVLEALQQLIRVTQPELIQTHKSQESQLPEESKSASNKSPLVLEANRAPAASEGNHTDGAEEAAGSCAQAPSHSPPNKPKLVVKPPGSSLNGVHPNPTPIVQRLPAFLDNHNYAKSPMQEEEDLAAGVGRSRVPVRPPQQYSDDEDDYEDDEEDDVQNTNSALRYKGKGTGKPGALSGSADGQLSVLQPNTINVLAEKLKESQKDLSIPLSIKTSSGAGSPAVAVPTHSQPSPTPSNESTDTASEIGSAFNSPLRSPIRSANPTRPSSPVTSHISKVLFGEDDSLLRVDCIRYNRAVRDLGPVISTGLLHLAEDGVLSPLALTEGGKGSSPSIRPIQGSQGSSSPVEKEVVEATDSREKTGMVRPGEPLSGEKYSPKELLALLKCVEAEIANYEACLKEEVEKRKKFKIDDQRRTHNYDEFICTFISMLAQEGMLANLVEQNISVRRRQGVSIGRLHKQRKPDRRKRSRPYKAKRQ
Summary of the method: as §1

[4] = molecular target: EIF3F (UniProt O00303)
Sequence of EIF3F (O00303 whole entry): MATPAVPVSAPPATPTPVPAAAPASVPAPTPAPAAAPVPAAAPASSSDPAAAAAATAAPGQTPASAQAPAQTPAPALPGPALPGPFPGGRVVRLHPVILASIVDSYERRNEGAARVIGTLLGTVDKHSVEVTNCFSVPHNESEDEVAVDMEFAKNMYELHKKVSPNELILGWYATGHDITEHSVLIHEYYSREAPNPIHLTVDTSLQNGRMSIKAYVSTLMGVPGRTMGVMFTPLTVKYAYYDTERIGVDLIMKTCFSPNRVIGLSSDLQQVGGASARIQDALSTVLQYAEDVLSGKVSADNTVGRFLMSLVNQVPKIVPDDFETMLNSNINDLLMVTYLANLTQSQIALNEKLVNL
Summary of the method: as §1

[5] = molecular target: EIF3H (UniProt O15372)
Sequence of EIF3H (O15372 whole entry): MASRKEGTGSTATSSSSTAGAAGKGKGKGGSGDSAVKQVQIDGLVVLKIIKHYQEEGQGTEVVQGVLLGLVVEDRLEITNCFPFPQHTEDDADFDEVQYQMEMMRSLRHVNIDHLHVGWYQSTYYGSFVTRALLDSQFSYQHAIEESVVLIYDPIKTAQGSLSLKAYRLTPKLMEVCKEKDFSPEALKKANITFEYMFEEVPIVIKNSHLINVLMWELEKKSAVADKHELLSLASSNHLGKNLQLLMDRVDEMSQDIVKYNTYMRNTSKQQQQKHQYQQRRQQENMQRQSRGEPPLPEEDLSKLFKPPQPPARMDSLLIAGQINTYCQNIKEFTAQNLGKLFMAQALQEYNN
Summary of the method: as §1

[6] = molecular target: T3, FAM105A (UniProt Q9NUU6)
T3 sequence (whole entry): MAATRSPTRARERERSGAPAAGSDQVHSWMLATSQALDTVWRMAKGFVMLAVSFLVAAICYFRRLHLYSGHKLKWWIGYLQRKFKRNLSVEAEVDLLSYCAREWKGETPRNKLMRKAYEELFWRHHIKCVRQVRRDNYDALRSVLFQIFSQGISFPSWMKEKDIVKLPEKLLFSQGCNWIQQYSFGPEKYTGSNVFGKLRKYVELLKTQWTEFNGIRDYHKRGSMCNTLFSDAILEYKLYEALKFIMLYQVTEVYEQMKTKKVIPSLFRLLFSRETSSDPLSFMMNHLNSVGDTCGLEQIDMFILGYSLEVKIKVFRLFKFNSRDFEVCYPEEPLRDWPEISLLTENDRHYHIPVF
Summary of the method: as §1

[7] = molecular target: OTUB1 (UniProt Q96FW1)
Sequence of OTUB1 (Q96FW1 whole entry): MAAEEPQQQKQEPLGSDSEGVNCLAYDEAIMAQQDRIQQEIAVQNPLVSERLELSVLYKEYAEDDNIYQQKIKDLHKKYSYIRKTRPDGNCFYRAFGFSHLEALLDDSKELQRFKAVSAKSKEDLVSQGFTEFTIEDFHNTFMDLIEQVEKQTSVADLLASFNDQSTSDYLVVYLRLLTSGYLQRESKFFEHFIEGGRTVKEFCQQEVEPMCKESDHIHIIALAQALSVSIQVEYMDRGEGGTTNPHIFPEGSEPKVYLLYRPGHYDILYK
Summary of the method: as §1

[8] = molecular target: T4, OTUD4 (UniProt Q01804)
T4 sequence (whole entry): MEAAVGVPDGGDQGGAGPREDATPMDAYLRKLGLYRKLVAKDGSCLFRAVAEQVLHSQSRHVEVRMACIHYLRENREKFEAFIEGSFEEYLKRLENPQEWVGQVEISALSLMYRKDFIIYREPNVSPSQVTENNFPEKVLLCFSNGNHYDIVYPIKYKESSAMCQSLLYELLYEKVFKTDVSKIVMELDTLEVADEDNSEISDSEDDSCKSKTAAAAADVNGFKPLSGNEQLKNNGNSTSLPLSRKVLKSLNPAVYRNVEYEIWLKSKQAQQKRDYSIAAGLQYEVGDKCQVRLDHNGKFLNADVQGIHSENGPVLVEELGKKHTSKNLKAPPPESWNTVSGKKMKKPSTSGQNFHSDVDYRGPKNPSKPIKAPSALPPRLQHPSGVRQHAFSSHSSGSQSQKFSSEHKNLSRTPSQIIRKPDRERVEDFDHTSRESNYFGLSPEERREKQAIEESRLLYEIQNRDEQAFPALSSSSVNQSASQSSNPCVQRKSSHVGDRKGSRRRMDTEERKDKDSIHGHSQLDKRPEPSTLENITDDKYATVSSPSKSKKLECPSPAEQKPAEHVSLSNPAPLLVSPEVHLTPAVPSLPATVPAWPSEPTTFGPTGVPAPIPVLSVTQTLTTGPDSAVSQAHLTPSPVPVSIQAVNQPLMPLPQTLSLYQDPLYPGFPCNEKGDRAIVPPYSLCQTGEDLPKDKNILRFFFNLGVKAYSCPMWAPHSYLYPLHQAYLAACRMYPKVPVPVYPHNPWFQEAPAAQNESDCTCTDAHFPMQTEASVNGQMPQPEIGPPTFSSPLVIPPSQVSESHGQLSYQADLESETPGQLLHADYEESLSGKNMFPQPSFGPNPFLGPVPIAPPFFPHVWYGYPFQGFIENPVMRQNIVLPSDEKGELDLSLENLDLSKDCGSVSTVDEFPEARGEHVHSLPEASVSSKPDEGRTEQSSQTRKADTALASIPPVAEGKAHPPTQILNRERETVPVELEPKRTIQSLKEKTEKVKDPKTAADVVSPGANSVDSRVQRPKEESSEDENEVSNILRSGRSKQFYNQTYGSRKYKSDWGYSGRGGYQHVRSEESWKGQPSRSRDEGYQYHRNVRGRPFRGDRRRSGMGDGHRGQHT
Summary of the method: as §1

[9] = molecular target: T5, OTUD5 (UniProt Q96G74)
T5 sequence (whole entry): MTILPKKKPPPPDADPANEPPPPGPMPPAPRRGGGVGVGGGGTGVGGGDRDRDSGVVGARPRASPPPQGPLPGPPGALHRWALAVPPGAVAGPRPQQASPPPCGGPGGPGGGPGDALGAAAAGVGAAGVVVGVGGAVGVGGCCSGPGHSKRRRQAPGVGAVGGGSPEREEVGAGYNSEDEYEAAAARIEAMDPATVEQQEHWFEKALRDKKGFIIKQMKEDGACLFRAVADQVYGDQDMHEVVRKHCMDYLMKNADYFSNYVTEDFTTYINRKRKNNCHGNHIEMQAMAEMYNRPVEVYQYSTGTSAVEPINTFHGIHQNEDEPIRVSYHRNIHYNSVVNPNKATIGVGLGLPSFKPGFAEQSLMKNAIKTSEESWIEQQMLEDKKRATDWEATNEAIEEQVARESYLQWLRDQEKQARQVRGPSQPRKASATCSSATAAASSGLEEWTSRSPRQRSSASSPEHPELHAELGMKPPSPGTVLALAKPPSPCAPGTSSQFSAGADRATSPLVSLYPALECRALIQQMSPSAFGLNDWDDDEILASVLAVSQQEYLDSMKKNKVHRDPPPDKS
Summary of the method: as §1

CC(NC(=O)CCl)c1noc(Cc2ccccc2)n1 (centres undefined)
log2 ratio of Biotin-Ahx-Ub-VS probe labelling [1]: 0.107 | log2 ratio of Biotin-Ahx-Ub-VS probe labelling [2]: -0.275 | log2 ratio of Biotin-Ahx-Ub-VS probe labelling [3]: -2.73 (active) | log2 ratio of Biotin-Ahx-Ub-VS probe labelling [4]: -0.25 | log2 ratio of Biotin-Ahx-Ub-VS probe labelling [5]: -0.398 | log2 ratio of Biotin-Ahx-Ub-VS probe labelling [6]: -0.027 | log2 ratio of Biotin-Ahx-Ub-VS probe labelling [7]: 0.0412 | log2 ratio of Biotin-Ahx-Ub-VS probe labelling [8]: -0.692 | log2 ratio of Biotin-Ahx-Ub-VS probe labelling [9]: -0.271
